Read-out in assay [1]: Phosphatase and tensin (PTEN), PTEN (gene 5728)
Briefly: LTEA_HepaRG_PTEN: Life Technologies and Expression Analysis (LTEA) Assay for Phosphatase and tensin (PTEN) using HepaRG (AID 2283523). The conditions noted are these: mRNA level, 48 h; actives raise or lower the signal. In short, it runs like this: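 Read-out: TaqMan qRT-PCR of PTEN transcript, normalized to three housekeeping genes, fitted in both directions against 0.5% DMSO. Differentiated human HepaRG cultures received chemicals for 48 h, eight-point half-log series topping at 100 uM.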

Read-out in assay [2]: solute carrier (SLC22A1), SLC22A1 (gene 6580)
Briefly: LTEA_HepaRG_SLC22A1: Life Technologies and Expression Analysis (LTEA) Assay for solute carrier (SLC22A1) using HepaRG (AID 2283524).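 For AC50: differentiated human HepaRG liver cells in serum-free induction medium.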 The settings on record: mRNA level, 48 h; actives raise or lower the signal. In short, it runs like this:
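Transcript level of SLC22A1 quantified by qRT-PCR (normalized to three housekeeping genes) after 48 h chemical exposure of HepaRG cells, eight concentrations up to 100 µM, half-log steps, 0.5% DMSO vehicle. Gain or loss relative to DMSO fitted bidirectionally.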

Read-out in assay [3]: NAD(P)H dehydrogenase [quinone] 1 (NQO1), NQO1 (gene 1728)
The experiment in a line: LTEA_HepaRG_NQO1: Life Technologies and Expression Analysis (LTEA) Assay for NAD(P)H dehydrogenase [quinone] 1 (NQO1) using HepaRG (AID 2283526). The conditions noted are these: mRNA level, 48 h; actives raise or lower the signal. In short, it runs like this: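 qRT-PCR read-out (Fluidigm TaqMan), normalized to three housekeeping genes, after 48 h chemical exposure of HepaRG cells. Concentrations: eight points, top 100 uM, half-log steps, 0.5% DMSO vehicle. Gain or loss of signal fitted relative to DMSO.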

Read-out in assay [4]: Nuclear factor erythroid 2-related factor 2 (Homo sapiens) (UniProt Q16236)
The experiment in a line: LTEA_HepaRG_NFE2L2: Life Technologies and Expression Analysis (LTEA) Assay for Nuclear factor erythroid 2-related factor 2 (NFE2L2) Transcription Factor using HepaRG (AID 2283527).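 For outcome: TaqMan qRT-PCR transcript level normalised to ACTB GAPDH and POLR2A housekeeping genes.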 The settings on record: mRNA level, 48 h; actives raise or lower the signal. In short, it runs like this: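 NFE2L2 transcript level was read by qRT-PCR (housekeeping ACTB/GAPDH/POLR2A normalisation) after 48 h chemical treatment of HepaRG in serum-free induction medium. Duplicate 8-point half-log curves, top 100 uM, 0.5% DMSO vehicle; up- or down-regulation fitted against vehicle.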

Read-out in assay [5]: succinate dehydrogenase complex iron sulfur subunit B (SDHB), SDHB (gene 6390)
Briefly: LTEA_HepaRG_SDHB: Life Technologies and Expression Analysis (LTEA) Assay for succinate dehydrogenase complex iron sulfur subunit B (SDHB) using HepaRG (AID 2283528). The conditions noted are these: mRNA level, 48 h; actives raise or lower the signal. In short, it runs like this:
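Readout is SDHB transcript level by qRT-PCR, normalised to three housekeeping genes and fitted bidirectionally against 0.5% DMSO vehicle. Human HepaRG cells were treated for 48 h at up to 100 uM.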

Read-out in assay [6]: Signal transducer and activator of transcription 3 (Homo sapiens) (UniProt P40763)
The experiment in a line: LTEA_HepaRG_STAT3: Life Technologies and Expression Analysis (LTEA) Assay for Signal transducer and activator of transcription (STAT3) using HepaRG (AID 2283529). The conditions noted are these: mRNA level, 48 h; actives raise or lower the signal. In short, it runs like this:
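STAT3 transcript quantified by qRT-PCR against three housekeeping genes (ACTB, GAPDH, POLR2A), fitted both directions relative to DMSO. HepaRG cultures exposed 48 h to eight half-log concentrations, top 100 uM, 0.5% DMSO, serum-free induction medium.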

Read-out in assay [7]: solute carrier (SLCO1B1), SLCO1B1 (gene 10599)
The experiment in a line: LTEA_HepaRG_SLCO1B1: Life Technologies and Expression Analysis (LTEA) Assay for solute carrier (SLCO1B1) using HepaRG (AID 2283530). The conditions noted are these: mRNA level, 48 h; actives raise or lower the signal. In short, it runs like this:
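Human HepaRG cultures treated for 48 h with an eight-concentration half-log series topping at 100 uM; SLCO1B1 measured by qRT-PCR and fitted bidirectionally relative to DMSO.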

Read-out in assay [8]: sulfotransferase 2A1 (SULT2A1), SULT2A1 (gene 6822)
The experiment in a line: LTEA_HepaRG_SULT2A1: Life Technologies and Expression Analysis (LTEA) Assay for sulfotransferase 2A1 (SULT2A1) using HepaRG (AID 2283531). The settings on record: mRNA level, 48 h; actives raise or lower the signal. In short, it runs like this: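 Gene-expression endpoint in a human liver cell line: SULT2A1 mRNA change after 48 h chemical treatment, curves fitted in both directions relative to 0.5% DMSO vehicle. Concentrations spanned eight half-log steps from 100 uM.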

Read-out in assay [9]: Transforming Growth Factor (TGFA), TGFA (gene 7039)
The experiment in a line: LTEA_HepaRG_TGFA: Life Technologies and Expression Analysis (LTEA) Assay for Transforming Growth Factor (TGFA) using HepaRG (AID 2283532). The settings on record: mRNA level, 48 h; actives raise or lower the signal. In short, it runs like this: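 TGFA transcript quantified by qRT-PCR (Fluidigm arrays) against three housekeeping genes, after 48 hours chemical treatment of HepaRG cells. Top concentration 100 uM with half-log dilutions, 8 points, duplicates, 0.5% DMSO.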

Read-out in assay [10]: Transforming Growth Factor (TGFB1), TGFB1 (gene 7040)
Briefly: LTEA_HepaRG_TGFB1: Life Technologies and Expression Analysis (LTEA) Assay for Transforming Growth Factor (TGFB1) Transporter using HepaRG (AID 2283533). The conditions noted are these: mRNA level, 48 h; actives raise or lower the signal. In short, it runs like this: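 Eight-point concentration-response (max 100 uM, half-log) in HepaRG under serum-free induction conditions, 48 h. TGFB1 mRNA by qRT-PCR, housekeeping-normalized.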

Read-out in a further assay: TIMP1, TIMP1 (gene 7076)
Briefly: LTEA_HepaRG_TIMP1: Life Technologies and Expression Analysis (LTEA) Assay for TIMP1 using HepaRG (AID 2283534).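 Note: TaqMan qRT-PCR signal normalized to ACTB GAPDH and POLR2A housekeeping genes.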 The settings on record: mRNA level, 48 h; actives raise or lower the signal. In short, it runs like this: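 TIMP1 induction or repression in HepaRG cells after 48 h chemical exposure (eight concentrations, highest 100 uM), assessed by normalized qRT-PCR with bidirectional fitting to DMSO controls.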

Read-out in assay [11]: Tumor necrosis factor receptor 1 (TNFRSF1A), TNFRSF1A (gene 7132)
Briefly: LTEA_HepaRG_TNFRSF1A: Life Technologies and Expression Analysis (LTEA) Assay for Tumor necrosis factor receptor 1 (TNFRSF1A) using HepaRG (AID 2283535). The settings on record: mRNA level, 48 h; actives raise or lower the signal. In short, it runs like this: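 Assay uses 48 h chemical treatment of differentiated HepaRG monolayers, tested in duplicate at eight concentrations from 100 uM downward in 0.5% DMSO. mRNA is normalized to ACTB, GAPDH and POLR2A, with induction or suppression fitted relative to vehicle.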

Read-out in assay [12]: Thyroid Hormone Responsive (THRSP), THRSP (gene 7069)
Briefly: LTEA_HepaRG_THRSP: Life Technologies and Expression Analysis (LTEA) Assay for Thyroid Hormone Responsive (THRSP) using HepaRG (AID 2283536). The conditions noted are these: mRNA level, 48 h; actives raise or lower the signal. In short, it runs like this: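 THRSP transcript quantified by Fluidigm qRT-PCR against three housekeeping genes after 48 h chemical exposure of HepaRG cells in serum-free induction medium; eight-point half-log series, top 100 uM, 0.5% DMSO vehicle, duplicate wells.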

Read-out in assay [13]: Cellular tumor antigen p53 (Homo sapiens) (UniProt P04637)
The experiment in a line: LTEA_HepaRG_TP53: Life Technologies and Expression Analysis (LTEA) Assay for Tumor Protein P53 (TP53) using HepaRG (AID 2283537). The settings on record: mRNA level, 48 h; actives raise or lower the signal. In short, it runs like this: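 Read-out is TP53 transcript level by microfluidic qRT-PCR, normalised to three housekeeping genes and fitted bidirectionally against DMSO. Human HepaRG cells received compounds for 48 h, highest concentration 100 uM.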

Read-out in assay [14]: UDP glucuronosyltransferase (UGT1A1), UGT1A1 (gene 54658)
The experiment in a line: LTEA_HepaRG_UGT1A1: Life Technologies and Expression Analysis (LTEA) Assay for UDP glucuronosyltransferase (UGT1A1) using HepaRG (AID 2283538). The settings on record: mRNA level, 48 h; actives raise or lower the signal. In short, it runs like this: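 HepaRG, 48 h chemical exposure (top 100 uM, half-log 8-pt, 0.5% DMSO vehicle), duplicate wells; qRT-PCR (TaqMan, Fluidigm array) for UGT1A1 mRNA, housekeeping-normalized; bidirectional curve fit vs DMSO baseline.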

Read-out in assay [15]: UDP glucuronosyltransferase (UGT1A6), UGT1A6 (gene 54578)
The experiment in a line: LTEA_HepaRG_UGT1A6: Life Technologies and Expression Analysis (LTEA) Assay for UDP glucuronosyltransferase (UGT1A6) using HepaRG (AID 2283539). The settings on record: mRNA level, 48 h; actives raise or lower the signal. In short, it runs like this:
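Measures mRNA change in HepaRG hepatic cells exposed 48 h to chemicals (eight-point, maximum 100 uM, 0.5% DMSO vehicle) in serum-free induction medium. Expression normalized to endogenous controls; DMSO served as negative control and baseline.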

Assay [16] in a line: LTEA_HepaRG_LDH_cytotoxicity: Cytotoxicity Assessment in the Life Technologies and Expression Analysis (LTEA) Assay (AID 2283563; active = hit-call score of the fitted dose curve at least 0.9, where 1 is the maximum;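 for AC50: LDH activity released into spent culture medium as a marker of cell death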). In short, it runs like this: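 Spent-medium LDH after 48 h chemical exposure of HepaRG cells in serum-free induction medium; eight concentrations, half-log dilutions from 100 uM, duplicate wells, fitted upward relative to 0.5% DMSO.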
Read-out in assay [17]: Pyruvate Dehydrogenase Kinase 4 (PDK4), PDK4 (gene 5166)
Briefly: LTEA_HepaRG_PDK4: Life Technologies and Expression Analysis (LTEA) Assay for Pyruvate Dehydrogenase Kinase 4 (PDK4) using HepaRG (AID 2283525). The settings on record: mRNA level, 48 h; actives raise or lower the signal. In short, it runs like this: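 Readout is qRT-PCR of PDK4 transcript, normalized to three housekeeping genes, with bidirectional fitting against 0.5% DMSO vehicle. Differentiated HepaRG cells were treated 48 h in serum-free induction medium, duplicate wells, eight-point half-log series topping at 100 uM.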

Assay [18] can be described thus: ATG_XTT_Cytotoxicity: Cytotoxicity Assessment in the Attagene TRANS-FACTORIAL HepG2 Assay (AID 2283584; active = hit-call score of the fitted dose curve at least 0.9, where 1 is the maximum). In short, it runs like this:
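24 h chemical exposure of reporter-transfected HepG2; XTT signal loss vs DMSO indicates cytotoxicity.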

Read-out in assay [19]: X-box binding protein 1 (XBP1), XBP1 (gene 7494)
Briefly: LTEA_HepaRG_XBP1: Life Technologies and Expression Analysis (LTEA) Assay for X-box binding protein 1 (XBP1) using HepaRG (AID 2283540). The conditions noted are these: mRNA level, 48 h; actives raise or lower the signal. In short, it runs like this: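 Eight concentrations (half-log, highest 100 uM, 0.5% DMSO) tested in duplicate on HepaRG cells over 48 h in serum-free induction medium; qRT-PCR of XBP1 normalised to ACTB, GAPDH, POLR2A.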

Results filed as inconclusive are left out. The source made the active and inactive calls. Rule for the calls, unless noted: active = hit-call score of the fitted dose curve at least 0.9, where 1 is the maximum; inactive = score below 0.9.

Sequence of Nuclear factor erythroid 2-related factor 2 (Homo sapiens) (Q16236 whole entry, looked up): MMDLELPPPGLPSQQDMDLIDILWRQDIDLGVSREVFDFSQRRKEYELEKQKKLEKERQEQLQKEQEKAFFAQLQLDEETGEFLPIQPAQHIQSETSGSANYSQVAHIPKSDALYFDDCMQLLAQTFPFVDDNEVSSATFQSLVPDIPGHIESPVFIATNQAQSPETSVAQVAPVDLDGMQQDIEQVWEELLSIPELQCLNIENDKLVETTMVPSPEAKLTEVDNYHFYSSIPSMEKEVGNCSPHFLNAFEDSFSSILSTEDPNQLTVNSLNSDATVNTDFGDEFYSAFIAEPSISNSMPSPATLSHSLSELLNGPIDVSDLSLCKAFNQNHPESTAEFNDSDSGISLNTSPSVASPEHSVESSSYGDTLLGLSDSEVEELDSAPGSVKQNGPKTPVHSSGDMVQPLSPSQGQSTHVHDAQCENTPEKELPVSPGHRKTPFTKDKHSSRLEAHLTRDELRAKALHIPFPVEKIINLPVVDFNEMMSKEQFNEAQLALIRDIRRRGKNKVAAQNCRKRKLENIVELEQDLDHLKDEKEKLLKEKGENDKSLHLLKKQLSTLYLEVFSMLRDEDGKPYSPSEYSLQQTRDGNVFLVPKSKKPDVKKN
Sequence of Cellular tumor antigen p53 (Homo sapiens) (P04637 whole entry, looked up): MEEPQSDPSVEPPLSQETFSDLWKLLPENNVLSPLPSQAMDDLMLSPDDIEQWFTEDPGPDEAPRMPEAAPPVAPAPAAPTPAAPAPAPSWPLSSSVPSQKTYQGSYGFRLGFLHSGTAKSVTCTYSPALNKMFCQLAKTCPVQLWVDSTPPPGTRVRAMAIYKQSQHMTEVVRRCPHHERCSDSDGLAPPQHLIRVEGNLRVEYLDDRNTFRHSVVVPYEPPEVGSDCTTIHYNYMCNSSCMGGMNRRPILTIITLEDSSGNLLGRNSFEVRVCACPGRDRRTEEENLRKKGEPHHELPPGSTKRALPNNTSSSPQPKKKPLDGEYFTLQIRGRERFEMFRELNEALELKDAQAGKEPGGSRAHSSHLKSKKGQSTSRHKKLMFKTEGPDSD
Sequence of Signal transducer and activator of transcription 3 (Homo sapiens) (P40763 whole entry, looked up): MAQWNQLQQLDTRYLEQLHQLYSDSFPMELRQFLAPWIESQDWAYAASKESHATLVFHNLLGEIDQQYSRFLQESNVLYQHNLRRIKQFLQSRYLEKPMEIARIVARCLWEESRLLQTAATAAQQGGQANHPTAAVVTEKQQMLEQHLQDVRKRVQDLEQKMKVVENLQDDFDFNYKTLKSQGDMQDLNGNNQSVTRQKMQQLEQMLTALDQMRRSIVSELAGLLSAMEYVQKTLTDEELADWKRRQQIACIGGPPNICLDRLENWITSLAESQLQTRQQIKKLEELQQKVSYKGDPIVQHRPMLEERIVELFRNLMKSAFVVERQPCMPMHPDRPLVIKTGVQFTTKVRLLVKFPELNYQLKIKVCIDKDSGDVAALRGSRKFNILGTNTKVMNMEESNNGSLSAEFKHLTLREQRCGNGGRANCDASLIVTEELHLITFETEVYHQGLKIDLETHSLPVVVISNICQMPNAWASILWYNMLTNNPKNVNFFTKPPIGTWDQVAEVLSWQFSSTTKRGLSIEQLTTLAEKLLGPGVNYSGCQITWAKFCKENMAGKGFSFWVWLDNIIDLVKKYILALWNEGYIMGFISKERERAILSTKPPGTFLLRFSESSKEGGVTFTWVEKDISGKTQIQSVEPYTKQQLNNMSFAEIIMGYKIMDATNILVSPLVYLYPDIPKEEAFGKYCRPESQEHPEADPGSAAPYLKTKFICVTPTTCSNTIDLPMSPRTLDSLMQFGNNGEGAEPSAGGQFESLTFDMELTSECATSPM

Regarding `COC(=O)CC(=O)OC`, the compound was called inactive in [1], in assay [2], in assay [3], in assay [4], in [5] and in assay [6]. Moreover, the outcome in assay [7] is “inactive”; in [8], “inactive”; in assay [9] it was “inactive”; in [10], “inactive”; in the assay with TIMP1, TIMP1 (gene 7076), “inactive”; in [11], “inactive”. Also, the compound was classed as inactive in assay [12], in assay [13], in assay [14], in [15] and in [16].

Turning to `Fc1ccccc1[C@@H](F)COC1CCC(Nc2ncnc3[nH]ncc23)CC1` (stereo not given in full), the outcome is “inactive” in assay [1]; “inactive” in assay [5]; “inactive” in assay [10]; “inactive” with TIMP1, TIMP1 (gene 7076); “inactive” in [11]; “inactive” in [13]. Further, the result in [16] was inactive. Moreover, the concentration at half-maximal activity (AC50) (as a rule, the concentration at which the activity in the assay is half-maximal) was 55.8 µM (active) in assay [2]; 11.7 µM (active) in assay [17]; 88.8 µM (active) in assay [4]; 8.85 µM (active) in assay [6]; 71.7 µM (active) in [7]; 65.7 µM (active) in [8]. Moreover, the AC50 was 50 µM (active) in assay [9], 68 µM (active) in assay [14] and 50 µM (active) in assay [15].

Take `NC(=O)NO`: the compound was called inactive in [1], in [2], in assay [3], in [4], in assay [5] and in assay [6]. Also, the outcome in [7] was “inactive”; in assay [8], “inactive”; in [9], “inactive”; in assay [10], “inactive”; in the assay with TIMP1, TIMP1 (gene 7076), “inactive”; in [11] it was “inactive”. Further, the result in [12], in assay [13], in assay [14], in [15], in assay [16] and in assay [18] was inactive.

Take `CCCCCCc1ccc(O)cc1O`: the result in [1], in assay [2], in [4], in [5], in assay [6] and in assay [7] was inactive. In addition, the outcome in [8] is “inactive”; in assay [9], “inactive”; in assay [10] it was “inactive”; with TIMP1, TIMP1 (gene 7076), “inactive”; in [11], “inactive”; in assay [12] it was “inactive”. In addition, the compound was called inactive in [13], in [14], in assay [15], in assay [19] and in assay [18]. The figures for the AC50 in assay [17] and in [16] were 66.4 µM (active) and 77.7 µM (active), respectively.
